Here are results for 24 compounds from PubChem BioAssay AID493168 (National Center for Advancing Translational Sciences (NCATS), 2011).

Records with an inconclusive call do not appear. Values without a mark were called inactive. Active and inactive are the calls of the source. Calls follow the shape of the dose curve; as a rule, active = well fitted inhibition curve with a large enough effect; inconclusive = small, poorly fitted or top-dose-only effect, or effect the other way; inactive = flat fitted curve, though single readings scatter.
Potency is read from the fitted curve at half-maximal effect.

Ubiquitin carboxyl-terminal hydrolase 2 (Homo sapiens), sequence (O75604 whole entry, looked up): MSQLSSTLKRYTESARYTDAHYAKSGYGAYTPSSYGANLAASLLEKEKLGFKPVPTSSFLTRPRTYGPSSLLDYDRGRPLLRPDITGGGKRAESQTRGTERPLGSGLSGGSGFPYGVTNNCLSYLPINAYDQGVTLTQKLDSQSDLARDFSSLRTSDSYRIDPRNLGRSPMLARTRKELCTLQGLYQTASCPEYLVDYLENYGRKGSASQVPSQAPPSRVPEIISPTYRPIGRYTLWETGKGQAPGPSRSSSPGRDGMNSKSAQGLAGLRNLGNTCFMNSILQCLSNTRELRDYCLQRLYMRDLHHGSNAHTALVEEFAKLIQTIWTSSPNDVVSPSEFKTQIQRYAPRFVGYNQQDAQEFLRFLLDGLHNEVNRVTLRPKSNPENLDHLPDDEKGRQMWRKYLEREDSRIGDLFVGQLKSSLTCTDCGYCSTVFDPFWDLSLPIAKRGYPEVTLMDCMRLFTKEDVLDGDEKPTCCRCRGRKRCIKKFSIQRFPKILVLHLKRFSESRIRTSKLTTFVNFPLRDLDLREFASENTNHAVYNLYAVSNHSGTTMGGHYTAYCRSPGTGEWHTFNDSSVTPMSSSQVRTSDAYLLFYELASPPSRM

This assay has as its target Ubiquitin carboxyl-terminal hydrolase 2 (Homo sapiens) (UniProt O75604). Briefly: Confirmation Assay for Inhibitors of Ubiquitin-specific Protease USP2a Using CHOP2 as the Reporter. Also: nearly all actives have a fitted effect of over 55% in size.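 As to activity change, negative = inhibition: plate controls were DMSO wells for no effect and full inhibition by NEM control for full effect.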 Particulars: USP2 core, Ub-CHOP2 coupled reporter fluorescence; series mostly up to 38.3 µM; activity change, negative = inhibition: at the top concentration. In short, it runs like this: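 USP2 core (10 nM final) was preincubated with compound for 30 min at RT in Tris-HCl pH 8.0, CaCl2, beta-mercaptoethanol, CHAPS. Ub-CHOP2 and reporter substrate (25 nM final each) were added, and fluorescence (Ex 485/Em 531 nm) was read after 60 min.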
Regarding `C=CCSC1=N/C(=C\C=C\c2ccco2)C(=O)S1`, the “activity change, negative = inhibition” value is -9.76%.

`Cc1cc(C)c2c(N=CN(C)C)c(C(=O)N3CCN(c4ncccn4)CC3)sc2n1`: the “activity change, negative = inhibition” value was -1.59%. The same measure, in the same setting: the figure for `Cc1cc(C)n2nc(S(=O)(=O)NCCc3ccccc3)nc2n1` is -0.0643%; for `COC(=O)c1ccc(NC(=O)CSC2=Nc3ccccc3C3CC=NN23)cc1` (centres undefined) it is 0.248%. Consider `COc1ccc(CN(Cc2cc3cc(C)ccc3[nH]c2=O)C(=O)N(C)C)cc1`, for which the “activity change, negative = inhibition” value is 0.163%. As for `O=C(CCc1nc(-c2ccccc2F)no1)NC1CCCCCC1`, the “activity change, negative = inhibition” value was -0.733%.

In the case of `O=C(NCCOC(=O)c1ccccc1C(=O)OCCNC(=O)c1cccnc1)c1cccnc1`, the “activity change, negative = inhibition” value is -4%.

As to `Cn1nc(CC(=O)NCc2ccc(F)cc2)c2ccccc2c1=O`, the “activity change, negative = inhibition” value is 4.3%. Still for that read-out and setting: under `Cc1ccc(NC(=O)c2cc3c(=O)oc4ccccc4c3s2)nc1` stands -0.826%.

Regarding `COc1ccc2[nH]c(=O)c(CN(Cc3ccco3)Cc3nnnn3Cc3ccccc3)cc2c1`, the “activity change, negative = inhibition” value was -0.234%.

For the compound `COc1ccc(NC(=O)CSc2nc3sc(C)cc3c(=O)n2C)c(OC)c1`, the “activity change, negative = inhibition” value was -4.17%. Turning to `C#CCOCCOCCOCCNc1nc(N2CCN(C(=O)CCCCCCCCCCNC(=O)[C@H]([C@@H](C)CC)n3cc(CCCCCN)nn3)CC2)nc(N2CCN(C(=O)CCCCCCCCCCNC(=O)[C@H](CCCCN)n3cc(CCCC(=O)O)nn3)CC2)n1`, the Potency was 13.1 µM (active).

As to `CCCNC(=O)CS(=O)Cc1nc(-c2ccccc2C)oc1C` (centres undefined), the “activity change, negative = inhibition” value is 1.7%. In the case of `CC(C)CC(c1nnnn1CC1CCCO1)N1CCN(c2nc3ccccc3s2)CC1` (centres undefined), the “activity change, negative = inhibition” value is -1.59%.

Take `COc1ccc(CCNC(=O)Cc2cc(=O)[nH]c(=O)[nH]2)cc1OC`: the “activity change, negative = inhibition” value was 1.29%. In the case of `COc1ccccc1-c1nnc(SCC(=O)Nc2nc(-c3ccccc3)cs2)n1C`, the “activity change, negative = inhibition” value was -3.95%. With `COc1ccc(NC(=O)CSc2nc(O)cc(=O)n2-c2ccc(OC)cc2)cc1`, the “activity change, negative = inhibition” value was -2.82%.

For `O=S(=O)(c1ccccc1)N(CC1CO1)c1cc(Cl)ccc1Cl` (centres undefined), the “activity change, negative = inhibition” value is -2.76%. Still for that read-out and setting: the figure for `N#Cc1cccc(C(=O)N(CCc2ccccc2)Cc2cccs2)c1` is -0.668%; for `O=C(Cn1nc(-c2cccs2)ccc1=O)Nc1ccc(Br)cc1` it is 0.104%; for `COC(=O)c1[nH]c(=O)c2ccccc2c1OCc1ccccc1` it is -3.77%. The same measure, in the same setting: under `Cc1ccc(S(=O)(=O)Nc2ccc(N3CCOCC3)cc2)cc1` stands -0.804%.

With `O=C(c1ccccc1N(Cc1ccccc1)S(=O)(=O)c1ccccc1)N1CCOCC1`, the “activity change, negative = inhibition” value was 0.161%. As for `Nc1cc(N)nc(SCC(=O)N2CCCCC2)n1`, the “activity change, negative = inhibition” value is -1.88%.
